Among the data in PubChem BioAssay (NCI) are growth values, retold here.

Structures are written as SMILES. This is part of a sample that, as a whole, favours compounds with a hit. Of some 83,000 tested, about 20% had one in any assay.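 Growth was measured after 48 h exposure to one concentration of compound in 96-well plates. Values under 10 count as active.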 Values without a mark were called inactive. Active and inactive are the calls of the source.

Experiment in all cases: NCI-60 one-dose screen, 48 h (100 = growth as untreated, 0 = no growth, -100 = all killed)
In one experiment the test system is HCT-15 colon. Conditions: 10 µM.
In the next experiment the test system is HT29 colon. Particulars: 10 µM.
The next experiment has as its system SNB-75 CNS. Particulars: 10 µM.
In another experiment the test system is U251 CNS. Particulars: 10 µM.
For another experiment, the system named is PC-3 prostate. Particulars: 10 µM.
A further experiment relates to SK-MEL-5 melanoma. Conditions: 10 µM.
The test system of another experiment is UACC-62 melanoma. Particulars: 10 µM unless noted.
A further experiment relates to LOX IMVI melanoma. Particulars: 10 µM.
For another experiment, the system named is SK-MEL-28 melanoma. Particulars: 10 µM.
For a further experiment, the system named is SK-MEL-2 melanoma. Conditions: 10 µM.
The next experiment concerns EKVX NSCLC. Conditions: 10 µM.
The next experiment deals with SN12C renal. Particulars: 10 µM.
Another experiment deals with UO-31 renal. Particulars: 10 µM.
The test system of the next experiment is TK-10 renal. Conditions: 10 µM unless noted.
The subject of the next experiment is ACHN renal. Conditions: 10 µM.
Another experiment deals with CAKI-1 renal. Particulars: 10 µM.
For another experiment, the system named is A498 renal. Conditions: 10 µM.
A further experiment has as its system CCRF-CEM leukemia. Particulars: 10 µM.
Another experiment deals with MOLT-4 leukemia. Particulars: 10 µM.
The subject of a further experiment is SNB-19 CNS. Conditions: 10 µM.

As for `NCCC(=O)c1ccc(Cl)cc1`, the growth was 107% with HCT-15 colon; 106% with HT29 colon; 96.1% with SNB-75 CNS; 105% in the experiment with U251 CNS; 97.2% in the experiment on PC-3 prostate; 99.5% in the experiment with SK-MEL-5 melanoma. Also, the growth with UACC-62 melanoma was 112%; in the experiment with LOX IMVI melanoma it was 106%; with SK-MEL-28 melanoma, 109%; in the experiment with SK-MEL-2 melanoma it was 101%; in the experiment with EKVX NSCLC it was 110%; in the experiment with SN12C renal, 108%. In addition, the growth in the experiment on UO-31 renal is 85.7%; in the experiment with TK-10 renal, 102%; in the experiment with ACHN renal, 121%; with CAKI-1 renal it was 101%; in the experiment on A498 renal it was 107%; with CCRF-CEM leukemia, 103%. Also, in the experiment on MOLT-4 leukemia, the growth was 89.6%.

In the case of `COc1ccc(/C(C#N)=C2C=C/C(=N/O)c3ccccc3\2)cc1`, the growth was 7.28% (active) in the experiment on HCT-15 colon; -13.3% (active) in the experiment on HT29 colon; 23.4% with SNB-75 CNS; 61.7% in the experiment with SNB-19 CNS; 12.8% with PC-3 prostate; -28.9% (active) in the experiment with SK-MEL-5 melanoma. In addition, the growth is 6.75% (active) in the experiment on UACC-62 melanoma; 9.34% (active) with LOX IMVI melanoma; 46.5% with SK-MEL-28 melanoma; 23.7% in the experiment on SN12C renal; 31.1% in the experiment on UO-31 renal; 54.5% in the experiment with TK-10 renal. Moreover, the growth was 22.6% in the experiment with ACHN renal, 25.5% in the experiment with CAKI-1 renal, -8.12% (active) with A498 renal and 19.2% in the experiment on MOLT-4 leukemia.

`O=C1OC(c2ccc(F)cc2)CC1CN1CCOCC1` (centres undefined): the growth in the experiment with HCT-15 colon is 110%; in the experiment with HT29 colon, 90.3%; with SNB-75 CNS, 89.1%; in the experiment with SNB-19 CNS, 98.1%; with PC-3 prostate, 88.9%; with SK-MEL-5 melanoma, 104%. Further, the growth is 110% in the experiment with UACC-62 melanoma; 89.2% with LOX IMVI melanoma; 109% with SK-MEL-28 melanoma; 102% with SN12C renal; 83.5% with UO-31 renal; 83.2% with TK-10 renal. For the same compound, the values for the growth in the experiment on ACHN renal, in the experiment on CAKI-1 renal and in the experiment on MOLT-4 leukemia were 105%, 85.8% and 102%, respectively.

For `COc1cc(CCN=Cc2ccccc2O)c([N+](=O)[O-])cc1OC`, the growth is 92.3% with HCT-15 colon; 101% in the experiment with HT29 colon; 96.6% in the experiment on SNB-75 CNS; 99.3% with SNB-19 CNS; 101% with SK-MEL-5 melanoma; 109% with UACC-62 melanoma. Also, the growth with SK-MEL-28 melanoma is 113%; with SK-MEL-2 melanoma, 102%; in the experiment with SN12C renal, 103%; in the experiment with UO-31 renal, 79.3%; in the experiment with TK-10 renal, 96.9%; in the experiment with ACHN renal, 96.7%. Further, the growth in the experiment with CAKI-1 renal was 86.6%; with A498 renal, 119%; in the experiment on MOLT-4 leukemia it was 96.1%.

Regarding `O=C(NCc1ccco1)Nc1c(Cl)cc(Cl)cc1Cl`, the growth was 100% in the experiment with HCT-15 colon; 94.3% with HT29 colon; 89.1% with SNB-75 CNS; 103% with SNB-19 CNS; 91.6% with PC-3 prostate; 100% in the experiment with SK-MEL-5 melanoma. In addition, the growth in the experiment on UACC-62 melanoma is 101%; with LOX IMVI melanoma, 99.3%; with SK-MEL-28 melanoma it was 103%; in the experiment on SK-MEL-2 melanoma, 75.5%; in the experiment on SN12C renal, 96.9%; in the experiment on UO-31 renal it was 84%. Moreover, the growth in the experiment on TK-10 renal was 105%; with ACHN renal, 97.2%; with CAKI-1 renal, 89.1%; in the experiment with A498 renal, 99.5%; in the experiment with MOLT-4 leukemia, 108%.

On to `O=C(Nc1ccccc1C(=O)NCC1CC1)c1cccs1`, for which the growth was 93.8% with HCT-15 colon; 105% in the experiment with HT29 colon; 70.3% with SNB-75 CNS; 100% in the experiment on SNB-19 CNS; 94.6% with PC-3 prostate; 98.7% in the experiment on SK-MEL-5 melanoma. Besides, the growth in the experiment with UACC-62 melanoma is 98.4%; with SK-MEL-28 melanoma, 110%; in the experiment on SK-MEL-2 melanoma it was 113%; in the experiment with SN12C renal, 100%; in the experiment with UO-31 renal, 89.4%; in the experiment on TK-10 renal, 114%. Besides, the growth with ACHN renal was 103%; with CAKI-1 renal it was 82.7%; in the experiment with A498 renal, 106%; in the experiment on MOLT-4 leukemia, 111%.

In the case of `CC[N+](C)(CC)CCO`, the growth in the experiment on HCT-15 colon is 97.8%; with HT29 colon, 103%; in the experiment on SNB-75 CNS, 108%; in the experiment with SNB-19 CNS it was 97.7%; in the experiment on PC-3 prostate, 102%; in the experiment on SK-MEL-5 melanoma it was 101%. In addition, the growth is 102% in the experiment with UACC-62 melanoma; 110% in the experiment with SK-MEL-28 melanoma; 109% in the experiment on SK-MEL-2 melanoma; 98% with SN12C renal; 92% in the experiment with UO-31 renal; 95.3% in the experiment on TK-10 renal. For the same compound, the growth is 106% with ACHN renal, 94% in the experiment with CAKI-1 renal, 109% in the experiment on A498 renal and 101% in the experiment with MOLT-4 leukemia.

Turning to `COC(=O)Nc1cccc(Cl)c1OC`, the growth was 96.4% in the experiment with HCT-15 colon; 111% in the experiment with HT29 colon; 99% in the experiment on SNB-75 CNS; 112% with SNB-19 CNS; 103% in the experiment with PC-3 prostate; 100% in the experiment on SK-MEL-5 melanoma. Moreover, the growth was 111% in the experiment on UACC-62 melanoma; 114% in the experiment with SK-MEL-28 melanoma; 112% in the experiment with SN12C renal; 95.6% in the experiment on UO-31 renal; 120% in the experiment on TK-10 renal; 99.8% with ACHN renal. In addition, the growth with CAKI-1 renal is 94.5%; in the experiment with A498 renal it was 61.9%; in the experiment on MOLT-4 leukemia, 103%.

Turning to `O=[N+]([O-])c1ccccc1S(=O)c1ccccc1[N+](=O)[O-]`, the growth with HCT-15 colon is 98.2%; in the experiment on HT29 colon, 107%; with SNB-75 CNS, 83.1%; with SNB-19 CNS, 106%; with PC-3 prostate, 81.1%; in the experiment on SK-MEL-5 melanoma, 95.7%. Also, the growth with UACC-62 melanoma was 83.3%; with LOX IMVI melanoma, 70%; with SK-MEL-28 melanoma, 100%; with SN12C renal, 99.7%; with UO-31 renal, 73.4%; in the experiment with TK-10 renal, 135%. Moreover, the growth in the experiment with ACHN renal was 106%; in the experiment with CAKI-1 renal it was 61.7%; with MOLT-4 leukemia, 42%.

For `O=C(OCC(O)C1OC(c2ccccc2)OC(COC(=O)c2ccccc2)C1O)c1ccccc1` (centres undefined), the growth in the experiment on HCT-15 colon was 96.6%; in the experiment on HT29 colon, 103%; in the experiment on SNB-75 CNS it was 77.4%; in the experiment on SNB-19 CNS, 94.2%; in the experiment with PC-3 prostate, 83.5%; in the experiment on SK-MEL-5 melanoma, 97.1%. For the same compound, the growth was 108% with UACC-62 melanoma; 108% with LOX IMVI melanoma; 104% with SK-MEL-28 melanoma; 99.6% in the experiment with SN12C renal; 93.2% in the experiment with UO-31 renal; 99.6% with TK-10 renal. The growth with ACHN renal was 106%; with CAKI-1 renal, 85.3%; in the experiment on MOLT-4 leukemia, 102%.
